The panel holds about 83,000 compounds, 20% with a hit somewhere; the sample as a whole holds those more often.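 Note: values are percent growth. 100 is the growth of untreated cells, values between 100 and 0 indicate rising inhibition; between -100 and 0 indicates cell death.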 Values without a mark were called inactive. Activity calls are given as the source filed them. The calls were made as follows: active = growth percent below 10; inactive = the rest.

This passage reports growth results from PubChem BioAssay (NCI).

Test systems include T-47D breast; BT-549 breast; MDA-MB-435 melanoma; SW-620 colon; MCF7 breast; HCT-116 colon; HCC-2998 colon; KM12 colon.
Common to all, as to test: NCI-60 one-dose screen, 48 h (100 = growth as untreated, 0 = no growth, -100 = all killed)
Conditions in all cases: 10 µM unless noted

In the case of `CCCCCSc1ccc2nc(NC(=O)OCC)sc2c1`, the growth in the experiment on T-47D breast is 29.7%; in the experiment with BT-549 breast, 37.2%; in the experiment on MDA-MB-435 melanoma, -47% (active); with SW-620 colon, 19.6%; with MCF7 breast, 13.9%; in the experiment on HCT-116 colon it was 26%. Besides, the results for the growth with HCC-2998 colon and in the experiment with KM12 colon were 55% and 19.7%, respectively.
Consider `Cn1c2c(cc(S(=O)(=O)c3ccccc3)c1=O)CCc1c-2cnn1-c1ccc(Cl)cc1`, for which the growth with T-47D breast is -24.2% (active); in the experiment with BT-549 breast it was -13.8% (active); with MDA-MB-435 melanoma it was 16.2%; with SW-620 colon, 56.7%; with MCF7 breast, -27.7% (active); in the experiment with HCT-116 colon, 53%. Moreover, the growth was 74.3% in the experiment on HCC-2998 colon and 92.2% in the experiment with KM12 colon.
`CCOC1=C(Cl)C(=O)C(OCC)=C(Cl)C1=O`: the growth in the experiment with T-47D breast was 93.5%; with BT-549 breast, 114%; in the experiment with MDA-MB-435 melanoma, 100%; in the experiment on SW-620 colon, 110%; in the experiment with MCF7 breast it was 99.5%; in the experiment on HCT-116 colon it was 113%. Besides, the growth in the experiment on HCC-2998 colon was 91.2%; in the experiment with KM12 colon, 98.3%.
As to `Nc1ccc(N=Nc2ccccc2)c2cc(S(=O)(=O)O)ccc12`, the growth in the experiment on T-47D breast is 97%; in the experiment on BT-549 breast, 114%; in the experiment on MDA-MB-435 melanoma it was 108%; in the experiment on SW-620 colon it was 106%; in the experiment on MCF7 breast, 86.5%; in the experiment on HCT-116 colon it was 104%. Also, the growth in the experiment with HCC-2998 colon and in the experiment on KM12 colon was 103% each time.
Consider `CCCCS(=O)(=O)c1cc(Nc2ccc(O)c3c2C(=O)c2ccccc2C3=O)ccc1C`, for which the growth was 75.6% with T-47D breast; 91.6% in the experiment on BT-549 breast; -85.7% (active) in the experiment with MDA-MB-435 melanoma; 103% in the experiment with SW-620 colon; 33.8% in the experiment with MCF7 breast; 78.7% in the experiment on HCT-116 colon. Also, the growth in the experiment with HCC-2998 colon was 67%; in the experiment with KM12 colon it was 73.4%.
Take `Cc1cc2c(-c3nc4ccccc4[nH]3)c(O)c(O)cc2c(O)c1-c1c(C)cc2c(-c3nc4ccccc4[nH]3)c(O)c(O)cc2c1O`: the growth is -16.7% (active) with T-47D breast; -6.04% (active) in the experiment on BT-549 breast; 23.3% with MDA-MB-435 melanoma; 23.4% with SW-620 colon; 5.3% (active) in the experiment on MCF7 breast; 7.37% (active) in the experiment on HCT-116 colon. In addition, the figures for the growth in the experiment on HCC-2998 colon and in the experiment on KM12 colon were 19.5% and -38.6% (active), respectively.
Consider `COc1cc(OC)c2c(=O)cc(-c3ccccc3)oc2c1`, for which the growth is 91.2% with T-47D breast; 109% with BT-549 breast; 95.8% in the experiment on MDA-MB-435 melanoma; 89.7% in the experiment with SW-620 colon; 102% in the experiment on MCF7 breast; 88.9% with HCT-116 colon. The growth was 97% in the experiment on HCC-2998 colon and 106% with KM12 colon.
As for `COc1ccc(OC)c(Cn2cc3c(c2)-c2oncc2CC3)c1`, the growth in the experiment on T-47D breast is 36.1%; with BT-549 breast, 33.3%; in the experiment on MDA-MB-435 melanoma, -40.1% (active); in the experiment with SW-620 colon it was 22.4%; with MCF7 breast, 8.44% (active); in the experiment with HCT-116 colon, 16.8%. Further, the growth is 66.6% with HCC-2998 colon and 28.9% with KM12 colon.
Consider `O=C(NC(=S)NNC(=S)NNc1ccccc1)c1ccccc1`, for which the growth is 18.4% in the experiment with T-47D breast; 49.5% in the experiment on BT-549 breast; 4.94% (active) with MDA-MB-435 melanoma; 24.4% with SW-620 colon; 8.12% (active) in the experiment on MCF7 breast; 24.3% in the experiment on HCT-116 colon. The growth with HCC-2998 colon is 50.7%; in the experiment with KM12 colon, 59%.
With `Oc1ccccc1/C=N/N=C/c1c(O)ccc2ccccc12`, the growth with T-47D breast is 63.4%; in the experiment with BT-549 breast, 77.8%; in the experiment on MDA-MB-435 melanoma it was 108%; with SW-620 colon, 95%; in the experiment on MCF7 breast, 52.7%; with HCT-116 colon, 83%. In addition, the figures for the growth with HCC-2998 colon and with KM12 colon were 91.2% and 76.4%, respectively.
As to `COc1ccc(-c2nnc(SCC(=O)Nc3ccc(C(=O)/C=C/c4cc(OC)c(OC)c(OC)c4)cc3)n2-c2ccccc2)cc1OC`, the growth is -43.3% [100 µM] (active) in the experiment on T-47D breast; -94.7% [100 µM] (active) in the experiment on BT-549 breast; -16.1% [100 µM] (active) in the experiment with MDA-MB-435 melanoma; 12.2% [100 µM] in the experiment on SW-620 colon; 1.19% [100 µM] (active) in the experiment with MCF7 breast; -84.5% [100 µM] (active) with HCT-116 colon. Further, in the experiment with HCC-2998 colon, the growth is 8.22% [100 µM] (active).
As to `COc1ccc(-c2nc(SCC(C)C)nc(Nc3ccccc3)c2C#N)cc1`, the growth is 51.3% with T-47D breast; 101% in the experiment on BT-549 breast; 92.8% with MDA-MB-435 melanoma; 67.8% in the experiment on SW-620 colon; 75.7% in the experiment with MCF7 breast; 38.5% with HCT-116 colon. Moreover, the results for the growth in the experiment on HCC-2998 colon and in the experiment with KM12 colon were 99.3% and 97.9%, respectively.
For the compound `N=c1c2c(=O)n3c(nc2nc2sc4ccc(Cl)cc4n12)-c1ccccc1Sc1ccccc1-3`, the growth is 1.99% (active) in the experiment on T-47D breast; 1.57% (active) with BT-549 breast; 0.844% (active) with MDA-MB-435 melanoma; 26.1% in the experiment with SW-620 colon; 6.98% (active) with MCF7 breast; 7.35% (active) with HCT-116 colon. Also, the results for the growth in the experiment with HCC-2998 colon and with KM12 colon were 6.95% (active) and 22.6%, respectively.
On to `CCOC(=O)C(C)C(C)(O)c1ccccc1` (configuration not stated), for which the growth in the experiment on T-47D breast is 97.3%; in the experiment on BT-549 breast it was 105%; with MDA-MB-435 melanoma, 102%; with SW-620 colon it was 114%; with MCF7 breast it was 93.6%; in the experiment on HCT-116 colon it was 97.1%. The growth in the experiment on HCC-2998 colon is 84.4%; with KM12 colon, 97.7%.
For the compound `COc1cc(Cn2ccc3c2-c2oncc2CC3)cc(OC)c1`, the growth in the experiment with T-47D breast was 32.2%; with BT-549 breast it was 32.9%; in the experiment with MDA-MB-435 melanoma, -37% (active); in the experiment with SW-620 colon it was 18%; in the experiment on MCF7 breast, 6.18% (active); with HCT-116 colon, 14.7%. The growth was 61.6% in the experiment on HCC-2998 colon and 24.5% in the experiment on KM12 colon.
With `O=C(C(=O)N1CCOCC1)c1ccc(O[C@H]2O[C@H](CO)[C@@H](O)[C@H](O)[C@@H]2O)cc1`, the growth in the experiment with T-47D breast was 107%; in the experiment with BT-549 breast, 99.3%; with MDA-MB-435 melanoma, 108%; in the experiment with SW-620 colon, 107%; in the experiment with MCF7 breast it was 100%; with HCT-116 colon it was 96.6%. The growth in the experiment with HCC-2998 colon was 79%; in the experiment on KM12 colon, 110%.
